Over roughly 8,300 sequences, “log2 fold change of degron read counts, EGFP-low vs EGFP+ sorted cells (limma voom), compound-induced degradation” has its median near -1.1; the highest 2% begin near 3.2. The sample as a whole holds a higher share of the highest values than the screen did.
T1: CRBN, Q96SW2
T1 chain: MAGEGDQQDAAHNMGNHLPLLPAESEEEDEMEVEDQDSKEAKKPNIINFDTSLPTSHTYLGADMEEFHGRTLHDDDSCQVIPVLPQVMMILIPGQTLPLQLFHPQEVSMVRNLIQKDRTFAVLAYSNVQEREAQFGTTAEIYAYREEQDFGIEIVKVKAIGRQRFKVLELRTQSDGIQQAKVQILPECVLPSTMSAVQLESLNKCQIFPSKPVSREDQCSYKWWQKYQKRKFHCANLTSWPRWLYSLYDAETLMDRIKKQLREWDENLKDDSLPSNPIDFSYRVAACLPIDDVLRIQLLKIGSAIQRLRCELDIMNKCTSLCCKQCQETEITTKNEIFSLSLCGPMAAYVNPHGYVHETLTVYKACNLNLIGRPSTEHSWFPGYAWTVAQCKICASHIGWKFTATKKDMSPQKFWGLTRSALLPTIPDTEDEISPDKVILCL


Target: T1, CRBN, Q96SW2
Assay: log2 fold change of degron read counts, EGFP-low vs EGFP+ sorted cells (limma voom), compound-induced degradation; higher = more compound-induced degradation of the degron-EGFP fusion; degrons are variants of IKZF1/3 zinc finger 2; compound dose not given here
Conditions: Jurkat, 18 h
[1] = compound: compound 19 (5-tert-butyl-thalidomide)
[2] = compound: compound 22 (5-morpholino-thalidomide)
[3] = compound: compound 33 (diphenyl IMiD analogue)
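Further: pooled lentiviral library of zinc finger degron-EGFP fusions in mCherry-positive Jurkat cells, FACS-sorted after compound exposure, with degron abundance counted by next-generation sequencing.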

Sequence | log2 fold change of degron read counts [1] | log2 fold change of degron read counts [2] | log2 fold change of degron read counts [3] | log2 fold change of degron read counts (compound: thalidomide)
FMCDVCGAIFTQKGNLLRHIKL [46F_47M_49D_50V_52G_53A_54I_55F_67L_, Q9UKT9] | -2.28 | -2.09 | 0.171 | -1.7
FTCNICGARFTQKGNLLRHIKL [46F_47T_49N_50I_52G_53A_54R_55F_67L_, Q9UKT9] | 0.313 | 1.57 | 0.916 | 2.41
FQCNICGARFTQKGNLLRHIKL [46F_47Q_49N_50I_52G_53A_54R_55F_67L_, Q9UKT9] | -0.916 | 0.973 | 0.399 | 3.26
FYCNICGARFTQKGNLLRHIKL [46F_47Y_49N_50I_52G_53A_54R_55F_67L_, Q9UKT9] | 1.83 | 2.47 | -0.345 | -0.644
FWCNICGARFTQKGNLLRHIKL [46F_47W_49N_50I_52G_53A_54R_55F_67L_, Q9UKT9] | 2.19 | 3.34 | 0.85 | 0.523
FNCNICGARFTQKGNLLRHIKL [46F_47N_49N_50I_52G_53A_54R_55F_67L_, Q9UKT9] | 1.28 | 0.255 | -1.05 | -0.266
FLCNICGARFTQKGNLLRHIKL [46F_47L_49N_50I_52G_53A_54R_55F_67L_, Q9UKT9] | -1.1 | -1.89 | -0.701 | 0.842
LHCPICGFWCTQKGNLLRHIKL [46L_47H_49P_50I_52G_53F_54W_55C_67L_, Q9UKT9] | 1.34 | 1.54 | 2.54 | 1.59
